# Data published in PubChem BioAssay (NCATS).
# Inconclusive results are not listed. Where a call stands in place of a potency, no number is given. A number with no mark means an inactive call. Activity calls are given as the source filed them. Calls follow the shape of the dose curve; as a rule, active = well fitted curve in the direction sought with a large enough effect; inconclusive = small, poorly fitted or top-dose-only effect, or another doubt; inactive = no such curve, though single readings can be large; an effect the other way counts as inactive or inconclusive.
# Legend:
# [1] = target: Rap guanine nucleotide exchange factor 3 (Homo sapiens) (UniProt O95398); experiment: Confirmatory qHTS for antagonist of cAMP-regulated guanine nucleotide exchange factor 3 (EPAC1) (AID 1645880); also: nearly all actives have a fitted effect of over 55% in size; also: potency is read from the fitted curve at half-maximal effect
# Procedure, shortened: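 Nucleotide exchange uses 100 nM EPAC1, 250 nM RAP1B-BODIPY-GDP and 50 uM GDP, with compounds in a concentration-titration series. After 5 min at room temperature, fluorescence (480 nm ex/540 nm em) is read every 5 min for 30 min. Data are normalized to control ATA and DMSO.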
# [2] = target: Rap guanine nucleotide exchange factor 3 (Homo sapiens) (UniProt O95398); experiment: Confirmatory qHTS for agonist of cAMP-regulated guanine nucleotide exchange factor 3 (EPAC1) (AID 1645881);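 also: EPAC1 catalysed release of BODIPY-GDP from Rap1B seen as fluorescence loss; nearly all actives have a fitted effect of over 75% in size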
# [3] = target: Rap guanine nucleotide exchange factor 4 (Homo sapiens) (UniProt Q8WZA2); experiment: Confirmatory qHTS for agonist of cAMP-regulated guanine nucleotide exchange factor 4 (EPAC2) (AID 1645884);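 also: nucleotide exchange releases bodipy-GDP from Rap1 and this lowers its fluorescence; nearly all actives have a fitted effect of over 65% in size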
# [4] = target: Rap guanine nucleotide exchange factor 4 (Homo sapiens) (UniProt Q8WZA2); experiment: Confirmatory qHTS for antagonist of cAMP-regulated guanine nucleotide exchange factor 4 (EPAC2) (AID 1645885); also: nearly all actives have a fitted effect of over 25% in size; also: potency is read from the fitted curve at half-maximal effect
# [5] = target: Rap guanine nucleotide exchange factor 3 (Homo sapiens) (UniProt O95398); experiment: Counterscreen qHTS for antagonist of cAMP-regulated guanine nucleotide exchange factor 3 (EPAC1) (AID 1645888);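 also: fluorescence loss as bound BODIPY-GDP is released from Rap1B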
# Procedure, shortened: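 Measured: fluorescence of BODIPY-GDP bound to Rap1B, which falls as exchange proceeds. Conditions include 50 uM competing GDP, 5 and 30 min reads, and a later cAMP challenge for antagonist detection.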
# Sequence of Rap guanine nucleotide exchange factor 3 (Homo sapiens) (O95398 whole entry, looked up): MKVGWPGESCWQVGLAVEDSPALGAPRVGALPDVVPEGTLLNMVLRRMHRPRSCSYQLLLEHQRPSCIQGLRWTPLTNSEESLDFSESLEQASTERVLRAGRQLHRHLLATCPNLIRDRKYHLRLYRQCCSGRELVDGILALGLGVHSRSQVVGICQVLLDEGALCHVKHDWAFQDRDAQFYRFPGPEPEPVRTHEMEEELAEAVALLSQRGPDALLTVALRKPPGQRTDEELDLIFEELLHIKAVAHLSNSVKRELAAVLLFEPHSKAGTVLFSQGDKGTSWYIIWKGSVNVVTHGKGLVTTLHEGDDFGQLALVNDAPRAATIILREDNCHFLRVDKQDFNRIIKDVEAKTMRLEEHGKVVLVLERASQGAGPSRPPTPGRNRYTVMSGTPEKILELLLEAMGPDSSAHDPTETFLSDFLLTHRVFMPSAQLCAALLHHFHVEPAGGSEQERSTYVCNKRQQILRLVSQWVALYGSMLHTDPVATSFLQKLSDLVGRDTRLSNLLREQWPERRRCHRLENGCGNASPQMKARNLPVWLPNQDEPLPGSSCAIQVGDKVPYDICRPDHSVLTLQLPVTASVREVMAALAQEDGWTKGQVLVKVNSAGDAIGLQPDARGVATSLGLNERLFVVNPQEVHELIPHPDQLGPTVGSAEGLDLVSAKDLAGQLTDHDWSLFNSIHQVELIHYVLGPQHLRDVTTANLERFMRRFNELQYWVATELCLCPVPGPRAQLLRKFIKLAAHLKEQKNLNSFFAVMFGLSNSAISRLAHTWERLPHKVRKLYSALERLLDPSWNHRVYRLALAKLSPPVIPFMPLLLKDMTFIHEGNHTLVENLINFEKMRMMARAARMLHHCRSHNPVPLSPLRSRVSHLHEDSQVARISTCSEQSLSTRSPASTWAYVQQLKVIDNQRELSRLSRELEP
# Sequence of Rap guanine nucleotide exchange factor 4 (Homo sapiens) (Q8WZA2 whole entry, looked up): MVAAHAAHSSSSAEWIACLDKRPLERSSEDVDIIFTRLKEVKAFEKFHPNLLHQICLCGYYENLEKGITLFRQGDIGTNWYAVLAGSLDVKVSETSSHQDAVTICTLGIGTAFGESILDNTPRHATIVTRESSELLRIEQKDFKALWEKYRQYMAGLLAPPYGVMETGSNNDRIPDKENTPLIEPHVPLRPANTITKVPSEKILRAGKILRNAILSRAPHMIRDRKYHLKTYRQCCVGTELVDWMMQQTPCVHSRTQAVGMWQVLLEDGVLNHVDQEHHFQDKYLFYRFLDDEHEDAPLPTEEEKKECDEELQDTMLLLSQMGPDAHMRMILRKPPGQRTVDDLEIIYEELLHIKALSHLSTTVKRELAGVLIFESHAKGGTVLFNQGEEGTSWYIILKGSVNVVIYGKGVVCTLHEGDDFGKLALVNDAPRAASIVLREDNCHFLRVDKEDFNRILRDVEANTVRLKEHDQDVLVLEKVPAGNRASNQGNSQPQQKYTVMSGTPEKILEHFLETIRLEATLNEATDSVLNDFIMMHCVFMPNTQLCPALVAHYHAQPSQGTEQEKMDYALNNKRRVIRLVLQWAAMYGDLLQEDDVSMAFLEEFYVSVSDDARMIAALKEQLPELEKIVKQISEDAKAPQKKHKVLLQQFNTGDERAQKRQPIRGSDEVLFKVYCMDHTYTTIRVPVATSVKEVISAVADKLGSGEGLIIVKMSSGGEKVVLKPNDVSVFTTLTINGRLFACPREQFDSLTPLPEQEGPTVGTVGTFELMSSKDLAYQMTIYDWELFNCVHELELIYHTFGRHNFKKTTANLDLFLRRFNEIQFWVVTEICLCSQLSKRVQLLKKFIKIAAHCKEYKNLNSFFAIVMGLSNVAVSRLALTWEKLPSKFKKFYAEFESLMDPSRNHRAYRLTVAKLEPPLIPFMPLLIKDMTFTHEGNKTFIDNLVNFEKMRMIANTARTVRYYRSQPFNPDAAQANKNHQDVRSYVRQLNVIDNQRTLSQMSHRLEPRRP
SMILES,Potency [1],Potency [2],Potency [3],Potency [4],Potency [5],activation [3],"activity change, negative = inhibition [5]"
O=C(COC(=O)CSc1ccc([N+](=O)[O-])cc1)NCc1cccs1,inactive,inactive,inactive,inactive,inactive,,
COc1ccc(C(=O)N(Cc2ccccc2)c2cccc(C)c2)c(OC)c1OC,inactive,inactive,inactive,inactive,inactive,,
CC1CC1c1ccc(/C=C(\C#N)C(=O)Nc2ccccc2Cl)o1 (stereo not given),inactive,inactive,,inactive,,"3.85% [at 17.1 µM, percent relative to cAMP agonist control]",-9.3% [at 30.8 µM]
Cc1cc(C)cc(-c2nnc(SCc3ccc(C(=O)O)cc3)o2)c1,inactive,inactive,,inactive,,"0% [at 17.1 µM, percent relative to cAMP agonist control]",-19.9% [at 30.8 µM]
CS(=O)(=O)c1cccc(C(=O)OCC(=O)c2ccc3c(c2)OCCO3)c1,inactive,inactive,,inactive,,"8.5% [at 17.1 µM, percent relative to cAMP agonist control]",-4.85% [at 30.8 µM]
C#CC(c1ccccc1)(c1ccccc1)n1ccnc1,inactive,inactive,inactive,inactive,inactive,,
Cc1cc(-c2ccc(Br)s2)nc(-n2cccc2)n1,inactive,inactive,inactive,inactive,inactive,,
Cc1c(Cl)ccc2c(C(=O)O)cc(-c3ccccc3)nc12,inactive,inactive,,inactive,,"9.62% [at 17.1 µM, percent relative to cAMP agonist control]",5.51% [at 30.8 µM]
COC(=O)CNc1cc(S(=O)(=O)N2CCCCC2)ccc1Oc1cccc(C)c1,inactive,inactive,inactive,inactive,inactive,,
CCOC(=O)[C@H]1Nc2ccc(Cl)cc2[C@@H]2[C@H]1C1CC(c3ccccc31)N2C(=O)OCc1ccccc1 (stereo not given in full),inactive,inactive,,inactive,,"1.97% [at 17.1 µM, percent relative to cAMP agonist control]",4.44% [at 30.8 µM]
CC1(C)OCC(C2CC(c3ccccc3)NS(=O)(=O)O2)O1 (stereo not given),inactive,inactive,inactive,inactive,inactive,,
CCN(CC)c1nc(C)nc2c1sc(=S)n2C,inactive,inactive,inactive,inactive,inactive,,
Cc1ccc(NC(=O)c2cccc(NC(=O)/C=C/c3ccco3)c2)cc1C,39.8 µM (active),inactive,,inactive,,"6.06% [at 17.1 µM, percent relative to cAMP agonist control]",-4.44% [at 30.8 µM]
COc1ccc(C(=O)Nc2ccc(-c3cc4ccccc4oc3=O)c(C)c2)cc1Br,inactive,inactive,inactive,inactive,inactive,,
COc1cc(/C=C2\SC(=S)N(NS(=O)(=O)c3ccccc3)C2=O)cc(OC)c1OC,15.1 µM (active),inactive,inactive,inactive,inactive,,
CN(C(=O)COC(=O)/C=C/c1ccc2c(c1)OCO2)c1c(N)n(Cc2ccccc2)c(=O)[nH]c1=O,inactive,inactive,inactive,inactive,inactive,,
CCCC(=O)Nc1nnc(SCc2cc(=O)c3ccc(C)cc3[nH]2)s1,inactive,inactive,inactive,inactive,inactive,,
Oc1ccc(-c2c(-c3ccsc3)sc3ccccc23)cc1,inactive,inactive,,inactive,,"2.53% [at 17.1 µM, percent relative to cAMP agonist control]",-8.26% [at 30.8 µM]
COc1cc(Nc2nc(SCc3cccc(Cl)c3)nc3ccccc23)cc(OC)c1,inactive,inactive,inactive,0.151 µM (active),inactive,,
Cc1ccc(S(=O)(=O)CC(=O)N(CCCN(C)C)c2nc3ccc(C)cc3s2)cc1,inactive,inactive,inactive,inactive,inactive,,
COc1ccc(-c2nc3n(c(=O)c2C#N)CCS3)cc1,inactive,inactive,,inactive,,"4.85% [at 17.1 µM, percent relative to cAMP agonist control]",-1.96% [at 30.8 µM]
C/C(C/C(C)=C1/SC(=S)NC1=O)=C1\SC(=S)NC1=O,1.69 µM (active),inactive,inactive,21.3 µM (active),inactive,,
Cc1cccc(-n2c(O)c(C=Nc3ccccc3O)c3ccccc3c2=O)n1,inactive,inactive,inactive,inactive,inactive,,
Cn1cc(CNCc2cn(C)nc2-c2ccc(C3CCCCC3)cc2)cn1,inactive,inactive,inactive,inactive,inactive,,
CN1N=C(C(C)(C)C)CC1=O,inactive,inactive,inactive,inactive,inactive,,
